SMILES strings stand for the structures. Values joined by “and” are separate entries in the source; they are usually repeats but may differ in a detail not shown here. Equal entries are not always repeated.

Here are results for one molecule from PubChem BioAssay AID651871 (Sanford-Burnham Center for Chemical Genomics, 2012).

The test system of this assay is HL-1. As to the kind of experiment: cardiomyocyte survival under oxidative or metabolic stress – cell-based, panel, H9c2 and HL-1, ATP luminescence, set 2, SAR follow-up (AID 651871).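 Also: cells exposed to stressor for 2 h before ATP readout; reference of the scale not given here.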 Conditions: H9c2/HL-1 cardiomyocytes, 2-deoxyglucose stress, with 2-deoxyglucose, run 8, at 19.8 µM (top of the series).

As for `COc1ccc2c(c1OC)C(=O)N1c3ccccc3C(=O)N(Cc3cccc(Cl)c3Cl)C21` (stereo unspecified), the activity (protection/inhibition) is 51.9% and 34.6%.
